Most compounds without a hit are left out; they make up all but 19% or so of the library.
Giardia kill: Giardia lamblia killing; Giardia lamblia trophozoite viability; activity change, % at 7.66 µM, hits read low; 340,000 compounds, 0.15% hits; AID 540267; in the data active means activity change below about -80%; inconclusive means between about -30% and that limit;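 further: parasites exposed to compound for two days anaerobically before the ATP read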
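Media and compound were dispensed first, then trophozoites at 100 cells/well; plates sat 48 hrs at 37 deg C without oxygen before ATP luminescence reagent was added and read after 15-30 min at room temperature.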
TDP1 cell CPT: DT40-hTDP1 cell growth loss with CPT; 420,000 compounds, 12% hits; AID 686979; chicken DT40 Tdp1-/-;hTDP1 cells + 20 nM CPT, ATP luminescence, 48 h; Potency, µM (titrated, usually from 46.2 µM), most hits filed as inhibitors; further: nearly all actives have a fitted effect of over 55% in size
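Cell growth measured by CellTiter-Glo luminescence after a minimum 48 h, 37 C compound exposure with 20 nM CPT in Tdp1-knockout DT40 cells stably expressing hTDP1, seeded 400/well; qHTS titration format.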
ELG1 DNA repair: inhibitors of ELG1-dependent DNA repair in HEK293T cells; HEK293T ELG1-luciferase reporter, luminescence, 16 h; DNA damage induced by 5-fluorouridine; Potency, µM (highest dose often 46.1 µM), hits mostly inhibitors; 330,000 compounds, 2.3% hits; further: nearly all actives have a fitted effect of over 55% in size
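Quantitative HTS, concentration-response format. 2,000 cells/well co-treated with 5-fluorouridine and compound, 16 hr in 5% CO2 at 37 °C; ONE-Glo luminescence read after 30 min.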
TDP1 inh: inhibitors of human tyrosyl-DNA phosphodiesterase TDP1; Potency, µM (top dose mostly 130 µM), hits mostly inhibitors; 350,000 compounds, 0.28% hits; Q9NUW8; recombinant TDP1, AlphaScreen DNA substrate cleavage; further: nearly all actives have a fitted effect of over 40% in size
Target sequence (Q9NUW8 whole entry, looked up): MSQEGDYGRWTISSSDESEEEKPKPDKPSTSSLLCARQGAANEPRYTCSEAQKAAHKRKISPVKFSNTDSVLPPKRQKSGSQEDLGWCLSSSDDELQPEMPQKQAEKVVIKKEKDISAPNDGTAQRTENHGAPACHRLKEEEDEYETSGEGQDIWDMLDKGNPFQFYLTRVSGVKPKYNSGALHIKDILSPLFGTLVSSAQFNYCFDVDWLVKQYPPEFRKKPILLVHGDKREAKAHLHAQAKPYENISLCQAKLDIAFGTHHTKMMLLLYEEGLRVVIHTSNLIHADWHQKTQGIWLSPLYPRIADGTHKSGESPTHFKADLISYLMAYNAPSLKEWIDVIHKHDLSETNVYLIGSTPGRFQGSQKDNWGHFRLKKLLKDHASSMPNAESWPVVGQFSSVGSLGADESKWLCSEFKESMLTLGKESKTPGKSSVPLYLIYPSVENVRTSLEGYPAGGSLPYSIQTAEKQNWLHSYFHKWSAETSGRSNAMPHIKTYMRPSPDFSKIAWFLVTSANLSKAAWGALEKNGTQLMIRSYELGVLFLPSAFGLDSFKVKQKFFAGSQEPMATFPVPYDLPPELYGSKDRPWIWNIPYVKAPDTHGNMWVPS
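Recombinant E. coli-expressed Tdp1 (1 nM) preincubated with compound 15 min at RT, then 5'-biotin/3'-phosphotyrosine-FITC DNA substrate (15 nM) added for 5 min. AlphaScreen beads (10 ug/ml) added, 10 min RT; tyrosine-FITC cleavage read as signal loss.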
TDP1 cell noCPT: qHTS for Inhibitors of human tyrosyl-DNA phosphodiesterase 1 (TDP1): qHTS in cells in absence of CPT; 420,000 compounds, 15% hits; AID 686978, 2013; DT40 Tdp1-/- hTDP1 cells, no CPT, ATP luminescence, 48 h; Potency, µM (top dose mostly 46.2 µM), hits mostly inhibitors; further: nearly all actives have a fitted effect of over 55% in size
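Readout: luminescence from CellTiter-Glo after 30 min in the dark at RT. Cells: DT40 Tdp1-/- with stable hTDP1, 400/well. Exposure: compounds alone, ≥48 hr, 37 °C.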
IL1B secr inh: inhibitors of inflammasome signaling (IL-1 beta secretion) | activity change, % at 57.5 µM | THP-1 LPS/ATP IL-1B secretion, AlphaLISA, 16 h; stronger effect = lower value | 360,000 compounds, 4.7% hits; in the data active means activity change below about -50%; inconclusive means mostly about -30% to -49%
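THP-1 cells pretreated 1 hr with compounds (up to 57.5 uM final), then stimulated with LPS (250 ng/mL final) plus ATP (1.25 mM final); secreted IL-1B measured by AlphaLISA after 16 hr, decreased signal indicating inhibition.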
Hits are given with their value; . = inactive; ? = inconclusive; / = no result given; [ ] = remark or other dose. Unless noted, the call rests on the fitted dose curve; in most records, active means well fitted curve in the direction sought with a large enough effect; inconclusive means small, poorly fitted or top-dose-only effect, or another doubt; inactive means no such curve, though single readings can be large; an effect the other way counts as inactive or inconclusive.

SMILES | Giardia kill | TDP1 cell CPT | ELG1 DNA repair | TDP1 inh | TDP1 cell noCPT | IL1B secr inh
CC(C)Nc1nc(SC(C)C(=O)Nc2ccccc2)nc(N(C)C)n1 (stereo not given) | . | . | . | . | . | -87
Cc1nc2c(c(C)nn2-c2ccccc2)c(C)c1CCC(=O)NCCCOC(C)C | . | . | . | / | 20.6µM | .
COc1cc(OC)c(NC(=O)CN2CCCN(Cc3ccccc3C)S2(=O)=O)cc1Cl | / | ? | / | . | . | /
C[C@@H]1CN([C@H](C)CO)S(=O)(=O)c2ccc(C#Cc3ccccc3)cc2O[C@H]1CN(C)C(=O)Nc1ccc2c(c1)OCO2 | / | 13µM | / | / | 16.4µM | ?
Cn1ccc2c(N3c4ccccc4CCc4ccccc43)cc3c(c21)C1CCC3C1 (stereo not given) | / | 2.3µM | / | / | 5.2µM | .
CCCOc1ccc(Cn2cnc3ccccc32)cc1 | . | ? | . | . | 13µM | .
CC1CCN(C(=O)CSc2nc3c([nH]c4ccccc43)c(=O)n2-c2ccccc2)CC1 | / | . | / | . | . | /
COc1cccc(CN2CCC(C(=O)N3CCC(C)CC3)CC2)c1 | . | . | . | . | . | .
CCn1c(=O)c([N+](=O)[O-])c(NCCN(C)C)c2ccccc21 | . | . | ? | . | . | .
Cc1ccc([C@H]2C[C@@H](n3cc(C4CC4)nn3)[C@H](O)CN2C(=O)c2cccs2)cc1 | / | . | / | / | . | .
COc1ccc(N(C(=O)c2snc(C(N)=O)c2N)C(C(=O)NCc2ccc(F)cc2)c2ccc(O)cc2)cc1 (stereo not given) | . | ? | ? | . | ? | -88
COc1cccc(NCc2cc(=O)oc3cc(-c4ccccc4)c(O)cc23)c1 | . | ? | . | . | 18µM | ?
COc1ccc(C(=O)NC2CCSc3ccccc32)cc1S(=O)(=O)N1CCOCC1 (stereo not given) | . | ? | . | / | ? | .
Nc1ncc(S(=O)(=O)NCc2ccccc2)cn1 | / | . | / | . | . | /
Cn1c(SCC(=O)Nc2ccc3nc(SCC(=O)N4CCCC4)sc3c2)nnc1-c1ccc(N)cc1 | . | ? | 8.2µM | 35µM | ? | .
Cc1ccc(C)c(C(=O)CSc2nc(N)cc(=O)[nH]2)c1 | . | . | . | . | . | .
CCOc1ccc(-c2cc(C(=O)NCCCN3CCN(CC)CC3)c3ccccc3n2)cc1 | . | ? | ? | . | ? | -71
COc1cccc(Cn2c(=O)c(-c3ccc(Cl)cc3)nc3cnc(N4CCNCC4)nc32)c1 | / | 5.8µM | / | / | 5.8µM | /
CCOc1ccc(S(=O)(=O)N2CCN(Cc3ccc4c(c3)OCO4)CC2)cc1C | . | . | . | .[0.0935 µM] | . | .
COC(=O)[C@@]12C[C@@H](CC(=O)NCCCN3CCCC3=O)C(=O)N(CCc3ccc(OC)c(OC)c3)C1=CCC(C)(C)C2 | / | . | / | / | . | .
Cc1nc2ncnn2c(C)c1Cc1c(Cl)cccc1Cl | . | . | . | . | ? | .
O=C(Nc1ccccc1)c1ccc2ccccc2n1 | . | ? | ? | . | . | .
COc1ccccc1Cn1ccn(Cc2c(F)cccc2Cl)c(=O)c1=O | / | ? | / | . | ? | /
Cc1ccc(-n2c(C)cc(C=C3C(=O)N(C)C(=O)N(C)C3=O)c2C)cc1 | . | . | / | / | . | .
COc1ccc(CN(C(=O)c2snc(C(N)=O)c2N)C(C)C(=O)NCc2ccc(F)cc2)cc1 (stereo not given) | . | . | . | . | ? | .
SMILES | Giardia kill | TDP1 cell CPT | ELG1 DNA repair | TDP1 inh | TDP1 cell noCPT | IL1B secr inh
CC(=O)C(N=Nc1ccccc1)(Sc1nnc(-c2ccccc2)n1-c1ccccc1)C(=O)Nc1ccccc1 (stereo not given) | . | . | . | . | ? | .
COc1ccc(Nc2nc(N)nc(CSc3nc4cc(OC)ccc4s3)n2)cc1 | / | 12µM | / | . | 15µM | /
Cc1cccc(NC(=O)c2cn(-c3ccccc3)nc2-c2ccccc2)c1C | / | ? | / | . | 21µM | /
CCC(C(=O)Nc1cc(OC)ccc1OC)n1nc(-c2ccccc2)c2c(c1=O)CCCC2 (stereo not given) | / | 16µM | / | . | 18µM | /
Cc1cc(C)cc(NC(=S)Nc2cccc3cnccc23)c1 | . | . | ? | . | ? | .
COc1ccc(C2CCCN2C(=S)Nc2ccc(C)c(C)c2)cc1OC (stereo not given) | . | . | 25.9µM | . | ? | .
CCC(=O)N1c2ccc(S(=O)(=O)CCC(=O)Nc3ccc(Br)c(C)c3)cc2CC1C (stereo not given) | / | 18µM | / | . | 21µM | /
CCCN1C(=O)c2ccccc2NC1c1ccc(Br)cc1 (stereo not given) | . | . | . | / | ? | -51.4
CCOC(=O)c1cc(OC(=O)c2cc(OC)cc(OC)c2)n(-c2ccccc2)n1 | / | / | / | . | / | /
COc1ccc(C2=NN(C(C#N)c3ccc(OC)c(OC)c3)C(c3ccccc3)C2)cc1 (stereo not given) | . | ? | ? | . | 21µM | .
Cc1cc(C)n(CCC(=O)N/N=C/c2c(O)ccc3ccccc23)n1 | . | 5.8µM | 3.66µM | . | 4.61µM | .
CC(C)(C)c1ccc(Cn2nnc3c(=O)[nH]c(C4CCN(C(=O)Cc5cccs5)CC4)nc32)cc1 | . | ? | ? | . | 21µM | .
CCN(c1ccccc1)S(=O)(=O)c1ccc(C(=O)Nc2nnc(CSC)o2)cc1 | . | ? | ? | . | 9.2µM | .
COP(=O)(OC)c1nc(-c2ccc(C)cc2)oc1N1CCCCC1 | . | ? | . | / | 15µM | ?
Cc1nnc2n(c1=O)N=C(c1ccc(Cl)cc1)CS2 | . | . | ? | . | . | .
Cc1cc(C)cc(-n2ncc3c2CCCC3NC(=O)c2ccccc2)c1 (stereo not given) | / | ? | / | / | ? | .
c1ccc2nc(-c3ccc(N4CCOCC4)cc3)ccc2c1 | ? | . | ? | . | . | .
CC1CC(=O)N(CC(=O)NCc2ccccc2)c2ccccc2S1(=O)=O (stereo not given) | . | . | . | . | . | .
CCOC(=O)[C@]12CCC=C1N(Cc1ccc(Cl)cc1Cl)C(=O)[C@H](CC(=O)NCc1cccc(C(F)(F)F)c1)C2 | / | ? | / | / | ? | .
COc1ccccc1CNC(=O)CCC1N=C2c3ccccc3N=C(SCC(=O)NCCc3ccc(OC)c(OC)c3)N2C1=O (stereo not given) | / | 18.4µM | / | . | ? | /
COC(=O)[C@@H]1C[C@H](NC(=O)c2cc(C(F)(F)F)ccc2Cl)CN1Cc1cccc(O)c1 | / | .[9.04 µM] | / | / | . | /
COc1ccc(CCn2c(=O)c3cccnc3n(CC(=O)Nc3cccc(C)c3)c2=O)cc1OC | / | . | / | . | . | /
CSCCOC(=O)COc1ccc(/C=N/NC(=O)c2nn(C)cc2Cl)cc1 | . | . | ? | . | ? | -69

Screening results (PubChem)
